The target of assay [1] is Ubiquitin carboxyl-terminal hydrolase 1 (Homo sapiens) (UniProt O94782). The experiment in a line: Inhibitors of USP1/UAF1: Pilot qHTS (AID 504865).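 Note: rhodamine fluorescence freed from ubiquitin-rhodamine substrate followed over time; top concentration of the series differs between compounds; nearly all actives have a fitted effect of over 35% in size.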 To be noted: purified USP1/UAF1, Ub-rhodamine cleavage fluorescence; series mostly up to 114 µM. In a few lines: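 In 50mM HEPES pH 7.8 containing 0.5mM EDTA, 1mM TCEP, 0.1 mg/ml BSA and 0.01% Tween-20, 1nM USP1/UAF1 is exposed to compound for 15 min, then Ub-Rho (150nM final) is added and fluorescence is read over time.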
Chain of Ubiquitin carboxyl-terminal hydrolase 1 (Homo sapiens) (O94782 whole entry, looked up): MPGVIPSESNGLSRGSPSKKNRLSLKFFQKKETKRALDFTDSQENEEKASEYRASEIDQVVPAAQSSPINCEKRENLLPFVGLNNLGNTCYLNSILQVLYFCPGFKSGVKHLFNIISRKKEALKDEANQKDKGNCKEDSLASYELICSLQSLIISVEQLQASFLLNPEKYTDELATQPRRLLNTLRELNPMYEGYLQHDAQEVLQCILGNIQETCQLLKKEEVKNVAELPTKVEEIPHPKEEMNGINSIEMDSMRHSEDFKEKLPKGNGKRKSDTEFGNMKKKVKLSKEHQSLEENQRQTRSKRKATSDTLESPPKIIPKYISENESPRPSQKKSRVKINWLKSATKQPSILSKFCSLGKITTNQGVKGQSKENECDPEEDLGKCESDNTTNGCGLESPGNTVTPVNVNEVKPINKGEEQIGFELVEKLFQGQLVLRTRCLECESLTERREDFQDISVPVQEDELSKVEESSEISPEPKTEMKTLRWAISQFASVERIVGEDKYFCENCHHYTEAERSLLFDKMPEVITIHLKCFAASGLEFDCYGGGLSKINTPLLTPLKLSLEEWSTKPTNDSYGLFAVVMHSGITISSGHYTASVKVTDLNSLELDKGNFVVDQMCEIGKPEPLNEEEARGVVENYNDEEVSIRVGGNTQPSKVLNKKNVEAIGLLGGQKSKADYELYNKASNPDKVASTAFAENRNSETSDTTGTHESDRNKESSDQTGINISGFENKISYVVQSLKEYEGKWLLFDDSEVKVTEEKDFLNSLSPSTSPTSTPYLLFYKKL

Assay [2] deals with Luciferin 4-monooxygenase (Photinus pyralis) (UniProt P08659). Description: Biochemical firefly luciferase enzyme assay for NPC (AID 624030).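 Note: purified P. pyralis luciferase at 10 nM with luciferin and ATP substrate; nearly all actives have a fitted effect of over 70% in size.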 As to conditions: purified P. pyralis luciferase, luminescence, 5 min; series mostly up to 58.6 µM. Put shortly:
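Purified P. pyralis luciferase at 10 nM in 50 mM Tris Acetate (final), luminescence read within 5 minutes of enzyme addition to compounds. Activity normalised to PTC124 versus DMSO; concentration-response curves classed by r2, magnitude and activity.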

A short description of assay [3]: S16 Schwann cell viability assay (CellTiter-Glo assay) (AID 624031).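 Note: cellular ATP luminescence as a viability measure; nearly all actives have a fitted effect of over 70% in size.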 As to conditions: S16 rat Schwann cells viability, 24 h; series mostly up to 57.5 µM. Put shortly:
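CellTiter-Glo ATP luminescence counter-screen in untransfected S16 rat Schwann cells, 24h compound exposure at 37 degree Celsius after overnight seeding (500-750 cells/well); response scaled between cell-free wells and DMSO (0% activity), curves classed by r2 and magnitude.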
Background: Cellular ATP, detected with luciferase, serves as a proxy for viable cell number.

Assay [4] is described as follows: S16 Schwann cell PMP22 intronic element firefly luciferase assay (AID 624032). Note: nearly all actives have a fitted effect of over 30% in size. As to conditions: S16 rat Schwann cells, PMP22 element FLuc, 24 h; series mostly up to 57.5 µM. In a few lines: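 Rat S16 Schwann cells stably carrying firefly luciferase driven by a PMP22 intronic element, in 10% FBS, treated 24 h at 37 C. ONE-Glo luminescence normalized to PTC124 control and DMSO (0%); curves classed by r2, magnitude and activity.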

Assay [5] in a line: S16 Schwann cell PMP22 intronic element beta-lactamase assay (AID 624044; calls by dose curve; note: nearly all actives have a fitted effect of over 15% in size). As to conditions: S16 rat Schwann cells, PMP22 element beta-lactamase FRET, 24 h; series mostly up to 38.3 µM. Put shortly:
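Beta-lactamase reporter under a PMP22 intronic regulatory element in stable S16 rat Schwann cells; 24 h compound exposure. 460 nm blue signal normalized between DMSO (0%) and potassium clavulanate, with 535 nm FRET tracking viability; curves classed by r2 and response.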

Another assay deals with 3D7. The experiment in a line: qHTS profiling for inhibitors of Plasmodium falciparum proliferation (AID 504749). Note: nearly all actives have a fitted effect of over 60% in size. Note: potency is the fitted concentration of half-maximal effect. To be noted: P. falciparum in erythrocytes, SYBR Green DNA, 72 h; series mostly up to 28.7 µM. In a few lines:
(§1)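 SYBR Green fluorescence (ex 485 nm, em 535 nm) reports parasite DNA after 72 h compound exposure of infected red cells at 0.3% parasitemia, 2.5% hematocrit; signal normalized to 0.29 uM artemisinin and vehicle wells.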
In general terms: Quantitative high-throughput screening tests each substance at several concentrations.

A further assay deals with 7G8. Described as above. To be noted: P. falciparum in erythrocytes, SYBR Green DNA, 72 h; series mostly up to 28.7 µM. Put shortly: as §1
The subject of the next assay is AA1029. The assay is described as above. As to conditions: P. falciparum in erythrocytes, SYBR Green DNA, 72 h; series mostly up to 28.7 µM. In a few lines: as §1
The test system of the next assay is CP192. Described as above. To be noted: P. falciparum in erythrocytes, SYBR Green DNA, 72 h; series mostly up to 28.7 µM. Put shortly: as §1
In a further assay the test system is CP194. Described as above. To be noted: P. falciparum in erythrocytes, SYBR Green DNA, 72 h; series mostly up to 28.7 µM. Put shortly:
as §1

Another assay deals with CP203. The description is as above. To be noted: P. falciparum in erythrocytes, SYBR Green DNA, 72 h; series mostly up to 28.7 µM. In a few lines:
as §1

In a further assay the test system is CP247. Described as above. As to conditions: P. falciparum in erythrocytes, SYBR Green DNA, 72 h; series mostly up to 28.7 µM. Put shortly: as §1
Another assay relates to CP260. The assay is described as above. To be noted: P. falciparum in erythrocytes, SYBR Green DNA, 72 h; series mostly up to 28.7 µM. In a few lines: as §1
The subject of another assay is CP286. Described as above. As to conditions: P. falciparum in erythrocytes, SYBR Green DNA, 72 h; series mostly up to 28.7 µM. In a few lines:
as §1

Another assay relates to DIV14. The assay is described as above. As to conditions: P. falciparum in erythrocytes, SYBR Green DNA, 72 h; series mostly up to 28.7 µM. Put shortly:
as §1

For a further assay, the system named is Dd2. Described as above. As to conditions: P. falciparum in erythrocytes, SYBR Green DNA, 72 h; series mostly up to 28.7 µM. Put shortly:
as §1

Another assay has as its system ICS. Described as above. As to conditions: P. falciparum in erythrocytes, SYBR Green DNA, 72 h; series mostly up to 28.7 µM. Put shortly:
as §1

For the next assay, the system named is N140. The assay is described as above. To be noted: P. falciparum in erythrocytes, SYBR Green DNA, 72 h; series mostly up to 28.7 µM. In a few lines: as §1
A further assay has as its system PC49. Described as above. As to conditions: P. falciparum in erythrocytes, SYBR Green DNA, 72 h; series mostly up to 28.7 µM. Put shortly:
as §1

Another assay deals with TAB165. Described as above. To be noted: P. falciparum in erythrocytes, SYBR Green DNA, 72 h; series mostly up to 28.7 µM. Put shortly: as §1

Structures are written as SMILES. Records with an inconclusive call do not appear. Active and inactive are the calls of the source. Unless noted, calls come from the whole dose curve; as a rule, active = well fitted curve in the direction sought with a large enough effect; inconclusive = small, poorly fitted or top-dose-only effect, or another doubt; inactive = no such curve, though single readings can be large; an effect the other way counts as inactive or inconclusive.

Chain of Luciferin 4-monooxygenase (Photinus pyralis) (P08659 whole entry, looked up): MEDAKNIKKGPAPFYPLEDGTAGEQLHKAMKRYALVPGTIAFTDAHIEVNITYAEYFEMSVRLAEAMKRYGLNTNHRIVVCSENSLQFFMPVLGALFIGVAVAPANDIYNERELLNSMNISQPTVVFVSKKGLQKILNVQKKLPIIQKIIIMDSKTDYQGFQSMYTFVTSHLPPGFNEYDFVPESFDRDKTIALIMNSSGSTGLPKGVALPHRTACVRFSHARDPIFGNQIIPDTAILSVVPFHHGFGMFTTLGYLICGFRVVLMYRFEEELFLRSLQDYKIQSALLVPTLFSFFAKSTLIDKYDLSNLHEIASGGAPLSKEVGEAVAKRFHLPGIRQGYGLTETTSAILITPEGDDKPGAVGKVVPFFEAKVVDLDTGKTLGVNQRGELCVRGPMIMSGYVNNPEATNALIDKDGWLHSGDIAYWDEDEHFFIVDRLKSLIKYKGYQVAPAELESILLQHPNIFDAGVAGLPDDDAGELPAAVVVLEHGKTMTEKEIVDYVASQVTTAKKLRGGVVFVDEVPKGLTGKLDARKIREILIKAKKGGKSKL

Regarding `CC1(C)S[C@@H]2[C@H](NC(=O)Cc3ccccc3)C(=O)N2[C@@H]1C(=O)O`, the Potency entry (in assay [1]; in [3]; in assay [4]; in the assay on 3D7; with 7G8; in the assay with AA1029) was “inactive” throughout. Further, the Potency entry in the assay on CP192, with CP194, in the assay on CP203, with CP247, with CP260 and in the assay with CP286 was “inactive” each time. Moreover, the Potency entry in the assay on DIV14, in the assay on Dd2, in the assay on ICS, in the assay on N140, in the assay with PC49 and in the assay on TAB165 was “inactive” throughout. Besides, the call in assay [2] and in assay [5] was inactive.

`Cc1onc(-c2c(F)cccc2Cl)c1C(=O)N[C@@H]1C(=O)N2[C@H]1SC(C)(C)[C@H]2C(=O)O`: the Potency entry (in assay [1]; in assay [3]; in assay [4]; in the assay on 3D7; in the assay with 7G8; in the assay on AA1029) was “inactive” in each case. The Potency result in the assay on CP192, in the assay on CP194, in the assay with CP203, in the assay on CP247, in the assay on CP260 and with CP286 was “inactive” in each case. For the same compound, the Potency result with DIV14, in the assay with Dd2, in the assay with ICS, in the assay on N140, with PC49 and with TAB165 was “inactive” each time. The outcome in assay [2] and in assay [5] was inactive.

For the compound `C[C@H](CCC(=O)O)[C@H]1CC[C@@H]2[C@H]3[C@@H](C[C@@H](O)[C@]21C)[C@]1(C)CC[C@H](O)C[C@@H]1C[C@@H]3O`, the Potency result (in assay [1]; in [3]; in [4]; in the assay on 3D7; in the assay on 7G8; in the assay on AA1029) was “inactive” each time. The Potency result with CP192, in the assay on CP194, with CP203, in the assay with CP247, in the assay on CP260 and in the assay on CP286 was “inactive” throughout. Also, the Potency entry with DIV14, with Dd2, with ICS, with N140, in the assay on PC49 and in the assay on TAB165 was “inactive” throughout. In addition, the result in [2] and in assay [5] was inactive.

`CC(C)(C)c1ccc(CN2CCN([C@H](c3ccccc3)c3ccc(Cl)cc3)CC2)cc1`: the Potency result in assay [1], in [3] and in [4] was “inactive” each time. Further, the result in assay [2] and in [5] was inactive. In addition, the Potency in the assay on 3D7 was 6.31 µM (active); with 7G8, 3.55 µM (active); in the assay with AA1029, 8.91 µM (active); with CP260 it was 7.08 µM (active); with CP286, 4.47 µM (active); in the assay on DIV14 it was 15.1 µM (active). Besides, the Potency with Dd2 was 8.91 µM (active); in the assay on ICS, 2.51 µM (active); in the assay on N140, 7.08 µM (active); in the assay with TAB165, 7.94 µM (active).

Take `O=C(O)[C@@H](O)[C@@H](O)[C@H](O)C(=O)CO`: the Potency entry (in assay [1]; in assay [3]; in [4]; in the assay with 3D7; in the assay with 7G8; in the assay on AA1029) was “inactive” throughout. Besides, the Potency result in the assay on CP192, in the assay with CP194, in the assay with CP203, with CP247, in the assay with CP260 and with CP286 was “inactive” throughout. In addition, the Potency result in the assay with DIV14, with Dd2, in the assay with ICS, in the assay with N140, in the assay with PC49 and in the assay on TAB165 was “inactive” each time. The result in [2] and in [5] was inactive.

(Values after PubChem BioAssay (NCATS).)
